Bioassay records as filed in PubChem BioAssay.
Shiga toxin inh – blocks Shiga toxin action in Vero cells; Vero cells, Shiga toxin protein synthesis inhibition reporter; inhibition, % at 38.7 µM; hit rate 9.2% among 290,000; in the data active = inhibition mostly above about 28%, no sharp cut-off; inactive = mostly below about 43%; note: 0% is about no effect
Pf growth 48h – P. falciparum growth inhibition at 48 hours (one generation); AID 504832; P. falciparum luciferase growth in erythrocytes, 48 h; Potency, µM (top dose mostly 28.7 µM), for the others: top-dose activity change, negative = inhibition, most hits filed as inhibitors; hit rate 5.9% among 310,000; note: potency is the fitted concentration of half-maximal effect; % is set by controls: 0 for no effect and ±100 for the full control effect
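First compound was added to culture medium, then infected red cells at 0.1% parasitemia and 2% hematocrit (final). After incubation at 37 C under 5% CO2, luciferase detection reagent was dispensed and light output recorded.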
HCV inh – inhibitors of hepatitis C virus infection | hit rate 3.4% among 340,000 | Huh7.5.1 HCVcc-Cre infection, luciferase reporter, 44 h | Potency, µM (top dose mostly 41.8 µM), without a hit: top-dose activity change, negative = inhibition, hits mostly inhibitors; note: potency is the fitted concentration of half-maximal effect; % is set by controls: 0 for no effect and ±100 for the full control effect
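HCVcc-Cre virus at an moi near 0.5 was added right after compound to cells cultured 4 h from seeding (1,000 cells/well). Luciferase activity was determined 44 h later, 15 min after substrate addition at RT.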
Pf growth 96h – P. falciparum growth inhibition at 96 hour, primary screen for plastid delayed-death inhibitors | hit rate 6.9% among 320,000 | P. falciparum luciferase reporter growth, 96 h | Potency, µM (series often up to 28.7 µM), for the others: at the highest dose activity change, negative = inhibition, hits mostly inhibitors; note: potency is the fitted concentration of half-maximal effect; % is set by controls: 0 for no effect and ±100 for the full control effect
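96 h incubation, 37 C, 5% CO2, of luciferase-reporter P. falciparum-infected RBCs (2% hematocrit, 0.05% parasitemia final) with test compounds; endpoint luminescence.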
HCMV inh – human cytomegalovirus inhibition. hit rate 4.5% among 410,000. activity change, negative = inhibition, % at 57.5 µM. HFF cells, HCMV-luciferase reporter, 72 h; active compounds read low; in the data active = activity change below about -60%; inconclusive = no clear call, values can overlap the other calls; inactive = above about -39%; note: % is set by controls: 0 for no effect and ±100 for the full control effect
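Luciferase read-out from HCMV-luciferase-infected HFFs (MOI 1 PFU/cell) 72 h post infection at 37C; compounds added after 16 h cell attachment; activity normalized between buffer-only basal and Salinomycin (10uM) inhibitor controls.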
CHX counter – affects cycloheximide protein synthesis inhibition readout, counter-screen; hit rate 12% among 300,000; max response, %; AID 2314; cell reporter, cycloheximide protein synthesis inhibition counterscreen; in the data active = max response mostly above about 13%, no sharp cut-off; inactive = mostly below about 14%; note: read at 38.3 µM for the half of the compounds with a filed dose; 0% is about no effect
* hit, by the source's call; i = inactive; ? = inconclusive; · = no result shown; [ ] = dose if it differs, or a comment. This is a sample that favours compounds with a hit; in the whole collection about 21% have one here. Unless noted, calls come from the whole dose curve; as a rule, active = well fitted inhibition curve with a large enough effect; inconclusive = small, poorly fitted or top-dose-only effect, or another doubt; inactive = no such curve, though single readings can be large or run the other way.

SMILES	Shiga toxin inh	Pf growth 48h	HCV inh	Pf growth 96h	HCMV inh	CHX counter
Cc1onc(-c2c(Cl)cccc2Cl)c1C(=O)Nc1ccc(C(N)=O)cc1	-3	-11%	-1%	?	-5	-3
ON=C(CCc1ccccc1)CCc1ccccc1	·	·	11%	·	-75*	·
CN1CCC(OC(=O)C(Oc2ccc(Cl)cc2)Oc2ccc(Cl)cc2)CC1	·	5%	·	-1%	·	·
CCn1c(CN2CCCCC2)nc2cc(NC(=O)COc3ccc(C(C)(C)C)cc3)ccc21	·	·	·	·	-31	·
COc1ccc(-c2nc(SCC(=O)Nc3ccccc3)c(-c3ccc(F)cc3)[nH]2)cc1OC	·	·	·	·	-1	·
CC1=CC(=O)NS(=O)(=O)O1	·	-5%	·	-9%	·	·
CCn1ncc([N+](=O)[O-])c1C(=O)n1nc(C)cc1C	112*	35%	-1%	35%	32	45*
Fc1ccc(NC(=S)Nc2cccc(Cl)c2)cc1	17	20%	?	19%	-73*	8
NC(=O)c1cc([N+](=O)[O-])ccc1NCc1ccc(N)cc1	·	?	-5%	?	-6	·
COc1ccc(NC(=O)c2ccc(-c3ccccc3C(F)(F)F)o2)cc1	18	21%	2%[8.37 µM]	-5%	59	10
CCN1CCN(Cc2nc(N)nc(Nc3ccc(C)c(C)c3)n2)CC1	-20	1%	?	·	-28	-2
N#CCCN1CCN(C(=S)c2ccc(-c3cc(Cl)ccc3Cl)o2)CC1	-2	?	-15%	5.2µM*	-27	1
O=C(Cn1ncc2ccccc21)N1CCc2ccccc21	17	7%	16%	4.7µM*	97	-1
COc1ccc2c(c1)[C@H]1[C@H](CO2)[C@H](c2ccccc2)[C@]2(C)C(=O)N(CC3CCCO3)CC(=O)N12 (some centres undefined)	·	?	6%	?	-4	·
Cc1c(C)c2c(OCC(=O)NCC(O)c3ccccc3)cc3c(c2oc1=O)CCC(C)(C)O3 (centres undefined)	-4	?	-17%	4.7µM*	-26	1
CCOCC(=O)Nc1cc(C(=O)Nc2ccc(F)cc2)ccc1Cl	33*	50%	·	81%	·	29*
CCc1cccc2c(C(=O)COC(=O)c3ccc(O)cc3)c[nH]c12	53*	39%	?	-26%	5	37*
N#Cc1ccc(-c2csc(NNC(=O)c3ccc(Br)cc3)n2)cc1	16	1.7µM*	8.9µM*	2.9µM*	-106*	6
CC(Cc1ccccc1)C(=O)Nc1ccccc1 (centres undefined)	9	21%	10%	-2%	-10	7
COC(=O)c1cc2c(cc1NC(=O)c1cnn(-c3ccccc3)c1-n1cccc1)OCO2	·	·	·	·	1	·
O=C(Cc1ccc(S(=O)(=O)N2CCOCC2)s1)N1CCN(S(=O)(=O)c2ccccc2F)CC1	·	·	0%	·	0	·
CN(C)C(=S)c1ccccc1	2	85%	1%	31%	28	2
CCc1nc2ccc(C(=O)N(CC)CCN(C)C)cn2c1N(C=O)CCC(C)C	·	·	·	·	-15	·
Nc1c(N(Cc2ccccc2)C(=O)COc2ccc([N+](=O)[O-])cc2)c(=O)[nH]c(=O)n1Cc1ccccc1	·	·	?	·	-97*	·
CC(=O)c1ccc(OCc2cc(C(=O)N3CCN(c4ccccc4)CC3C)no2)cc1 (centres undefined)	53*	6%	22µM*	-5%	0	48*
SMILES	Shiga toxin inh	Pf growth 48h	HCV inh	Pf growth 96h	HCMV inh	CHX counter
COc1c(Cl)cc(Cl)cc1CNCCSc1nnnn1C	·	·	·	·	-35	·
Cc1ccc(C(=O)Nc2ccc3oc(-c4ccccc4C)nc3c2)cc1	·	·	·	·	-32	·
O=C(CCC1N=C2c3ccccc3N=C(SCc3cccc(Cl)c3)N2C1=O)NCc1ccco1 (centres undefined)	24	?	?	·	-38	15*
COC(=O)Cn1c(=N)n(CCN2CCCCC2)c2ccccc21	-10	9%	14%	12%	-25	-4
Cc1ccccc1-n1nc2c(c1NC(=O)C1CCCC1)CS(=O)(=O)C2	-2	1%	-7%	12%	6	2
Nc1ccccc1C(=O)OCCc1ccccc1	·	165%	-18%	301%	70	·
O=C(Nc1ccc2oc(-c3ccc(Cl)c(Cl)c3)nc2c1)c1ncn[nH]1	66	·	-3%	101%	34	27*
CCC(C(=O)Nc1cc(F)ccc1F)n1nc(-c2cc(C)ccc2C)ccc1=O (centres undefined)	·	·	·	·	27	·
CCOC(=O)N1CCC(=NNc2nc3ccccc3s2)CC1	77*	109%	-27%	?	11	71*
COc1cccc(C(=O)NC2CC3CCCC(C2)N3CC(=O)Nc2ccccc2C(F)(F)F)c1 (centres undefined)	3	?	6.3µM*	-2%	?	-3
CC(=C/c1ccc(C(C)C)cc1)/C=N/NC(=O)c1ccncc1	84*	13µM*	?	?	-21	36*
Cc1sc2ncnc(N3CCC(C(=O)N(CC(C)C)c4nc5ccccc5s4)CC3)c2c1C	·	?	?	3.7µM*	-14	·
Nc1nc(-c2cccs2)cs1	69	18%	7%	122%	·	34*
COc1ccc(-c2cc(C(=O)Nc3c(C(=O)c4ccc(C)cc4)oc4ccccc34)no2)cc1	·	·	·	·	27	·
O=C(N/N=C/c1ccccn1)c1cc(C2CC2)nc2ccccc12	2	-7%	-11%	?	·	-8
COc1ccc([C@]23Cc4cc(C#N)ccc4C(O2)c2c(cc(C)n(-c4ccccc4)c2=O)O3)cc1	i	?	·	?	·	-3
Cc1ccc(NC(=O)c2cc3c(=O)n(Cc4ccco4)ccc3nc2C)cc1C	·	·	·	·	-31	·
Cn1nnc2c[n+](CC(=O)c3ccc4ccccc4c3)cc(Br)c21	29	12µM*	?	?	-97*	15*
CCc1ccc(NC(=O)NCc2ccccn2)cc1	46*	43%	2%	120%	29	43*
